Hits are enriched below; roughly 2.4% of the tested compounds scored in any of these assays.
WRN inhibitor: WRN helicase (human) inhibition | 360,000 tested, 0.46% active | WRN helicase unwinding, fluorescent forked duplex, kinetic | Potency, µM (doses to about 114 µM), usual class: inhibitors; further: nearly all actives have a fitted effect of over 55% in size
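Fluorescence dequenching readout, ex 525 nm/em 598 nm, kinetic mode: forked duplex DNA (100 nM final) with adjacent fluorophore and quencher unwound by WRN (20 nM final) with 2 mM ATP. Compound preincubation 15 min, room temperature.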
Pol beta inh: blocks human DNA polymerase beta activity; Pol beta primer extension/strand displacement, fluorescence kinetic; Potency, µM (doses to about 114 µM), most hits filed as inhibitors; 340,000 tested, 1.3% active; AID 485314
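Homogeneous kinetic assay of primer extension and strand displacement by 10 nM Pol beta, preincubated 15 min at room temperature with compound before 50 nM substrate (final) was added. Read at 0 and 10 min; four-parameter Hill fit.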
FEN1 inh: inhibitors of human flap endonuclease 1 | P39748 | Recombinant FEN1 flap cleavage, fluorescence, 15 min | Potency, µM (doses to about 114 µM), usual class: inhibitors | 390,000 tested, 0.35% active | AID 588795; further: nearly all actives have a fitted effect of over 65% in size
Target sequence (P39748 whole entry, looked up): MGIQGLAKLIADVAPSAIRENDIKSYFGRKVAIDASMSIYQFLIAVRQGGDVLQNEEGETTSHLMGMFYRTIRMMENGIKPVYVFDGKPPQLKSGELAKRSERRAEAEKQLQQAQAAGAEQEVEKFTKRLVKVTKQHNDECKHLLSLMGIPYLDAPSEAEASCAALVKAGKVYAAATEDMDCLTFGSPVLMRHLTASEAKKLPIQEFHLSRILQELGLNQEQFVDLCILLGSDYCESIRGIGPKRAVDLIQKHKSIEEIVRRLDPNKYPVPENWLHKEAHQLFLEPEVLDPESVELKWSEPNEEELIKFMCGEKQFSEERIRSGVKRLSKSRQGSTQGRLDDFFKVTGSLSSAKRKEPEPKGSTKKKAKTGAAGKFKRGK
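In this screen, 50 nM flap DNA substrate was added to 10 nM FEN1 pretreated with compound for 15 min at room temperature; cleavage was followed with reads at 0 and 15 min, and Hill fitting gave concentration–response parameters.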
Pol eta inh-1: blocks human DNA polymerase eta activity. Q9Y253. recombinant Pol eta, fluorescent DNA replication assay. Potency, µM (top dose mostly 114 µM), usual class: inhibitors. 390,000 tested, 1.2% active. AID 588591
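Pol eta (10 nM) was preincubated with compounds for 15 min at room temperature, after which fluorescent replication substrate (50 nM final) was added to start the reaction. Fluorescence was read kinetically at 0 and 10 min.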
Pol kappa inh-1: blocks human DNA polymerase kappa activity | purified Pol kappa, fluorescent DNA synthesis assay, 10 min | Q9UBT6 | Potency, µM (titrated, usually from 107 µM), usual class: inhibitors | 400,000 tested, 0.53% active
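Enzyme at 10 nM met test compounds for 15 min at room temperature. Substrate addition (50 nM final) began the reaction, which was monitored by fluorescence at 0 and 10 min.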
POLI inh: inhibitors of human DNA polymerase iota; 390,000 tested, 1% active; Q9UNA4; Pol iota fluorescent replication assay, 10 min; Potency, µM (series often up to 115 µM), actives largely listed as inhibitors
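Pol iota at 10 nM preincubated 15 min with compounds at room temperature; reaction started with fluorescent substrate, 50 nM final. Fluorescence read kinetically at 0 and 10 min; buffer-only wells as negative control.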
GALK confirm: galactokinase (human) inhibition, confirmation; Potency, µM (series often up to 115 µM), most hits filed as inhibitors; purified GALK, Kinase-Glo ATP depletion luminescence; 150 tested, 70% active; shares compounds with Pol eta inh-1
Redox cycling: redox cycling activity in phenol red-HRP assay. Potency, µM (series often up to 115 µM), hits mostly inhibitors. Phenol red-HRP H2O2 redox cycling, absorbance 600 nm. shares compounds with Pol eta inh-1. 150 tested, 40% active. AID 2035
HEK293 viability: counter-screen for GALK inhibitors: HEK293 cell cytotoxicity; shares compounds with Pol eta inh-1; HEK-293 viability, ATP luminescence (CellTiter-Glo), 24/48 h; Potency, µM (titrated, usually from 46.1 µM), hits mostly inhibitors; 170 tested, 10% active; AID 2547
Pol kappa inh-2: Pol kappa (human) inhibition, cherry-pick confirmation; shares compounds with Pol eta inh-1; purified Pol-kappa, fluorescent strand-displacement substrate; Potency, µM, hits mostly inhibitors; 920 tested, 76% active; AID 720501
Pol eta inh-2: confirmation of human DNA polymerase eta inhibitors; shares compounds with Pol eta inh-1; Potency, µM, most hits filed as inhibitors; 2,600 tested, 64% active; Pol eta primer extension, TAMRA/BHQ fluorescence, 10 min
Numbers stand for hits; – = inactive; ? = inconclusive; · = no result shown; ! = a repeat was not active; [ ] = remark or other dose. The call rests on the fitted dose curve; in most records, active means well fitted curve in the direction sought with a large enough effect; inconclusive means small, poorly fitted or top-dose-only effect, or another doubt; inactive means no such curve, though single readings can be large; an effect the other way counts as inactive or inconclusive.

SMILES	WRN inhibitor	Pol beta inh	FEN1 inh	Pol eta inh-1	Pol kappa inh-1	POLI inh	Pol eta inh-2	others
COc1ccc(NC(=O)COC(=O)c2cccc(S(=O)(=O)N(C)C)c2)cc1	–	–	–	–	–	–	·
CN1CCc2nc(SCC(=O)Nc3cccc(F)c3)c(C#N)c(-c3cccs3)c2C1	–	–	–	–	–	–	·
COc1cc(/C=C2\C(=N)N3N=C(S(C)(=O)=O)SC3=NC2=O)ccc1OS(=O)(=O)c1ccccc1	·	?	·	·	·	·	·	GALK confirm=38µM;Redox cycling=–;HEK293 viability=–
NC(=S)n1[nH]c(-c2ccc([N+](=O)[O-])cc2)c(N=Nc2ccccc2[N+](=O)[O-])c1=O	–[11.6 µM]	16µM	–	6.3µM	–	?	·	Pol kappa inh-2=8.4
CCCS(=O)(=O)c1ncc(Cl)c(C(=O)N(Cc2ccccc2)Cc2ccco2)n1	·	–	–	–	–	?	·
Cc1cc(C)nc(NS(=O)(=O)c2ccc(NC(=O)c3nn(-c4ccccc4)ccc3=O)cc2)n1	–	–	–	–	–	–	·
COc1ccc(/C=C/C(=O)O)cc1S(=O)(=O)N1CCCc2ccccc21	–[11.6 µM]	?	–	44.7µM	–	–	60.1
Cc1cc2ccccc2c(=O)[nH]1	–	–	–	–	–	–	·
Cc1ccc2c(c1)c(=O)c1ccccc1n2CCCC(=O)Nc1ccc(Cl)cc1C	·	?	–	89µM	–	–	·	Pol kappa inh-2=?
CCN(CC)S(=O)(=O)c1ccc(NC(=O)Cc2cccs2)cc1	–[11.6 µM]	28.2µM	–	56.2µM	–	?	?
COC(=O)c1oc2ccccc2c1NC(=O)/C=C/C(=O)O	–	–	–	–	–	–	·	GALK confirm=–;Redox cycling=–;HEK293 viability=–
O=C(/C=C/c1ccco1)Nc1ccccc1C(=O)Nc1cccc(C(=O)O)c1	?	–	–	18µM	?	20µM	30	Pol kappa inh-2=24
O=C(NC1(O)C(=O)c2ccccc2C1=O)c1ccccc1	–	–	–	31.6µM	–	6.31µM	·	GALK confirm=23.7µM;Redox cycling=10.6µM;HEK293 viability=–
O=C(O)c1ccc(/C=C/c2nc3sc4c(c3c(=O)[nH]2)CCC4)cc1	–	–	–	22µM	?	14µM	?
O=[N+]([O-])c1ccc2nc(-c3ccc(Cl)cc3)n(OCc3ccccc3)c2c1	–	–	–	–	–	–	·
C[C@H](C(=O)OCO/N=[N+](\[O-])N1CCCC1)c1cccc2ccccc12	·	·	?	·	–	–	·
CCc1nc2ccc(C(=O)N3CCN(c4ccccc4)CC3)cc2nc1CC	–	–	–	–	–	–	·
O=[N+]([O-])c1ccc(CNc2ccc(F)cc2)s1	–	–	–	–	–	–	·
Cc1cc(NS(=O)(=O)c2ccc(NC(=O)/C=C/c3ccc(C)o3)cc2)nc(C)n1	–[11.6 µM]	–	?	44.7µM	–	–	75.7
COc1ccccc1C(=O)N/C(=C/c1ccco1)C(=O)Nc1cccc(C(=O)O)c1	?	?	?	20µM	45µM	?	76	Pol kappa inh-2=34
O=C(O)c1ccc2c(c1)C(=O)N(c1cccc(C(=O)/C=C/c3ccccc3)c1)C2=O	?	–	?	32µM	–	?	60
Cc1ccc(N2NC(=O)/C(=C/c3ccc(-c4ccc(Cl)c(C(=O)O)c4)o3)C2=O)cc1	?	31.6µM	–	22.4µM	?	?	60.1
COc1cc(Br)cc2cc(C(=O)N3CCN(C(=O)c4ccco4)CC3)c(=O)oc12	?	–	–	79µM	?	32µM	85
CCCCC(CC)CCC(CC(C)C)OS(=O)(=O)O (stereo unspecified)	·	·	·	·	–[19.4 µM]	·	·
COc1cc(/C=C2\SC(=O)NC2=O)ccc1Oc1ccc([N+](=O)[O-])cn1	–	–	–	–	–	–	·
SMILES	WRN inhibitor	Pol beta inh	FEN1 inh	Pol eta inh-1	Pol kappa inh-1	POLI inh	Pol eta inh-2	others
CCCCN1CC2([N+](=O)[O-])C=CC(=O)C([N+](=O)[O-])(C1)C2CC(=O)c1ccccc1 (stereo unspecified)	–	–	–	–	–	–	·
N#Cc1c(NC(=O)/C=C/c2ccco2)sc2c1CCCC2	?	?	–	?	–	50µM	85
O=C(O)COn1c(-c2ccccc2)nc2ccc([N+](=O)[O-])cc21	–[11.6 µM]	35µM	–	18µM	?	?	?
COc1ccc(C(=O)CC2(O)C(=O)N(Cc3ccccc3)c3ccc(Br)cc32)cc1 (stereo unspecified)	·	–	–	–	–	–	·
COc1ccccc1NC(=O)CSc1nc(O)cc(=O)[nH]1	–	–	–	–	–	?	·
Cc1cccc(N2CCN(C(=O)Cn3nc(C)n4cccc4c3=O)CC2C)c1 (stereo unspecified)	–	–	–	–	–	–	·
c1ccc2c(c1)CCCN2	·	·	–	·	?	?	·
CCc1ccc(NS(=O)(=O)c2ccc3[nH]cc(C(=O)N(C)Cc4ccco4)c(=O)c3c2)cc1	–	45µM!	–	89µM	–	?	?
CN(C)CCOc1ncnc2c1oc1ccccc12	–	–	–	–	–	–	·
CCOC(=O)N1CCN(/[N+]([O-])=N/Oc2ccc(C(F)(F)F)cc2[N+](=O)[O-])CC1	·	·	–	·	–	–	·
COc1cc(Br)c(CC(=O)NO)cc1OC	·	·	–	·	–	–	·
NS(=O)(=O)c1ccc(CCNC(=O)CSc2ccsc2[N+](=O)[O-])cc1	–[11.6 µM]	–	–	22.4µM	?	?	?
Nc1ccc(/C=C2\C=Cc3ccccc32)cc1	·	·	–	·	–	–	·
O=c1c2ccccc2nc2c3ccccc3c(NCc3ccccn3)nn12	–[11.6 µM]	?	?	?	–	–	47.8	Pol kappa inh-2=26.7
O=C(CCCn1c(=O)c2sccc2n(CC(=O)NCc2ccco2)c1=O)NCc1ccco1	–[11.6 µM]	–	–	79.4µM	–	?	?
CC1=C(C(=O)Nc2ccccc2C)C(c2ccccn2)n2nc(SCc3ccccc3F)nc2N1 (stereo unspecified)	·	–	–	–	–	–	·
Cc1ccc(-c2nn(-c3ccccc3)cc2/C=C2\SC(=S)N(CC(=O)O)C2=O)cc1	–	–	–	?	–	?	·	GALK confirm=42.1µM;Redox cycling=–;HEK293 viability=–

High-throughput results from PubChem.
